IDE inh: inhibits human insulin-degrading enzyme in HEK cells; P14735; FAbetaB cleavage, fluorescence polarization; inhibition, % at 5.59 µM; 320,000 tested, 0.41% active; AID 434962;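 active = percent inhibition above the average of all tested compounds plus 3 SD, set per screening campaign, cut at about 16% in these data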;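 also: IDE supplied by intact live HEK cells; FP after avidin binding of uncleaved biotin substrate so inhibition keeps polarization high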
IDE act: activators of human insulin-degrading enzyme in cells | P14735 | HEK cells, FAbeta-B cleavage, fluorescence polarization; 0% vehicle, 100% cell-free pure enzyme wells | activation, % at 5.96 µM | 340,000 tested, 0.073% active | AID 493087;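 active = activation above the mean of all tested compounds plus 3 SD, set per screening campaign, cut at about 17% in these data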
TPT1 inhibitor: blocks Candida albicans tRNA 2'-phosphotransferase; recombinant caTPT1, FP RNA substrate dephosphorylation; inhibition, % at 5 µM; 300,000 tested, 0.81% active; AID 1962;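 active = inhibition above the mean of all tested compounds plus 3 SD, set per screening campaign, cut at about 24% in these data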
Rpn11 inh: Rpn11 (human) deubiquitinase inhibition | O00487 | human 26S proteasome, Ub4-pepOG fluorescence polarization; 20S core pre-blocked with epoxomicin | inhibition, % at 20 µM | 360,000 tested, 0.59% active | AID 588493;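 active = inhibition at 20 µM, scaled to each plate's controls, above about 33%, limit read from the data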
Calb FLC: C. albicans growth modulation with fluconazole; C. albicans CaCi-2 (fluconazole-resistant clinical isolate) + fluconazole, Alamar Blue growth, 48 h; growth inhibition, % (test concentration not listed); 300,000 tested, 0.57% active;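 active = growth inhibition above about 58% in most replicates, limit read from the data, passing the limit was not always enough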;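 also: all wells also contain fluconazole at 8 µg/ml as a sub-toxic cotreatment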
Rin1 Abl inh: human Rin1-Abl interaction inhibition; TR-FRET Rin1/Abl binding, biochemical; inhibition, % at 7.35 µM; 360,000 tested, 0.4% active; in the data active = inhibition above about 5%, passing the limit was not always enough
Target sequence (P00519 whole entry, looked up): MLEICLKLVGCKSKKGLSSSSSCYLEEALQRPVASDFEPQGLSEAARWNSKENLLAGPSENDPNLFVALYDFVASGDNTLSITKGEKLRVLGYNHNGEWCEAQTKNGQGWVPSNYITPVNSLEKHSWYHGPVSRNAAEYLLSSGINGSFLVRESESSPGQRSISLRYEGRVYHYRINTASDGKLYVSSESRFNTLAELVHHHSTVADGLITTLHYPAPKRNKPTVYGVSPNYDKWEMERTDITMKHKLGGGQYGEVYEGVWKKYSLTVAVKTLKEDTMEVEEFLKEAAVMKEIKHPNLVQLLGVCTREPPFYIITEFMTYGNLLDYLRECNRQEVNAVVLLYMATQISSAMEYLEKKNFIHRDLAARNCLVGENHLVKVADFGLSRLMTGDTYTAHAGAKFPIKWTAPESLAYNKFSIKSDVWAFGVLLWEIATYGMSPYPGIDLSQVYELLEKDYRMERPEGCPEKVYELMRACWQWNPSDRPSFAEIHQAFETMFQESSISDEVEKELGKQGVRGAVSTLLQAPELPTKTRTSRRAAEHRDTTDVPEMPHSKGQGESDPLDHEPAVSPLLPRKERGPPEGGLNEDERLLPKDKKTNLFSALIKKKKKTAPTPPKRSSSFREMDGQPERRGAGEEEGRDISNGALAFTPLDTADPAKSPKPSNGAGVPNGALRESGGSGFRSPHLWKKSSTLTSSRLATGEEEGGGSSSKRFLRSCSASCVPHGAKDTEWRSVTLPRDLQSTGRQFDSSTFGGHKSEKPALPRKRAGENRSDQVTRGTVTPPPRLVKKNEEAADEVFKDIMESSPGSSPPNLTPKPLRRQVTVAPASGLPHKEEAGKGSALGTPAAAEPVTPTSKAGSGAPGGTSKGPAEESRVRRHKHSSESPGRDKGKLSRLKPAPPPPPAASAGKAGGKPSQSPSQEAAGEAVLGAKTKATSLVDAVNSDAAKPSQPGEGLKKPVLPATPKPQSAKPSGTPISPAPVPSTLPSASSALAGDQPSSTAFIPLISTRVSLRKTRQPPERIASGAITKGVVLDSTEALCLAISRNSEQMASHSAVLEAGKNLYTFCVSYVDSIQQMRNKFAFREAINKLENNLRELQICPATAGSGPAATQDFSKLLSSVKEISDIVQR
Target sequence (Q13671 whole entry, looked up): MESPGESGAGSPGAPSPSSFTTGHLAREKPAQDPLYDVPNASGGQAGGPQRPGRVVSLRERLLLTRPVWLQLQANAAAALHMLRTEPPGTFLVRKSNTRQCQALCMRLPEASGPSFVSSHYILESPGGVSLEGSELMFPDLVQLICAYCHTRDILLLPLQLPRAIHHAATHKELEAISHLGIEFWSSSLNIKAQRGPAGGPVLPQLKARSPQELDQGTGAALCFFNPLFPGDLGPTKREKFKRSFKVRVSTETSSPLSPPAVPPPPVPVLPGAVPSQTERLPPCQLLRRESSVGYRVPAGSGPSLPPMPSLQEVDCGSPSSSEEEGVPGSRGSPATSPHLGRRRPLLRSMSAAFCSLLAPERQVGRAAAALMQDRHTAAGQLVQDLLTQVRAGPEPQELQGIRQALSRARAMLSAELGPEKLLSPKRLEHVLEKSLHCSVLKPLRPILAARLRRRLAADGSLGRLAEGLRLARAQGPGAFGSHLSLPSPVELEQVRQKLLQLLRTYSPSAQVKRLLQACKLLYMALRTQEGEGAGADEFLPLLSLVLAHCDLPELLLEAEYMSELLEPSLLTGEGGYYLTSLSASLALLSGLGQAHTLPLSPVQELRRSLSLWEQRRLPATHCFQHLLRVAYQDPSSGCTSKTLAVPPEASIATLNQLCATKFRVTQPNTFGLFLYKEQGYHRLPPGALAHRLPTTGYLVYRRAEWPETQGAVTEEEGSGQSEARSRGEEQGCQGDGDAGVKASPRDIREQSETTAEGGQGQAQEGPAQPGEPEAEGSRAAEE
Rin1-Abl confirm: Rin1-Abl interaction inhibition confirmation | inhibition, % at 7.35 µM | TR-FRET Rin1-Abl binding, purified proteins | shares compounds with Rin1 Abl inh | 1,300 tested, 49% active
GFP quench: counter-screen for Rin1-Abl inhibitors: GFP fluorescence quenchers. inhibitors/quenchers counterscreen. shares compounds with Rin1 Abl inh. 1,300 tested, 8.5% active. inhibition, % at 6.75 µM. AID 602125;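 also: ABL1-eGFP fusion protein alone without its partner RIN1-SBP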
GFP quench dose: quenches GFP in dose response, Rin1-Abl counter-screen. IC50, µM. 230 tested, under 10 active. shares compounds with Rin1 Abl inh. GFP fluorescence interference/quenching counterscreen. AID 602182; call rule not given here;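 also: ABL1-eGFP fusion protein alone without its RIN1 binding partner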
A number is an active result; . = inactive; ? = inconclusive; / = not tested or not shown. This is a sample that favours compounds with a hit; in the whole collection about 2.3% have one here. Rule as the data show it, unless noted: active = inhibition above about 6.5%; inactive = the rest.

SMILES	IDE inh	IDE act	TPT1 inhibitor	Rpn11 inh	Calb FLC	Rin1 Abl inh	Rin1-Abl confirm	GFP quench	others
Cc1c(C(=O)O)sc2nc(CSc3nnc(-c4ccc(F)cc4)n3C)[nH]c(=O)c12	.	.	.	.	.	.	/	/
CN1OC[C@@H]2CN(C(=O)CCc3ccccc3)[C@H](c3ccccc3Br)C[C@@H]21	/	/	/	.	/	14	12	.
Oc1ccc(/C=N/N(c2ccccc2)c2ccccc2)cc1O	.	.	.	.	.	.	/	/
O=c1c(-c2ccc(Cl)cc2)coc2c(CN3CCOCC3)c(O)ccc12	.	.	.	.	.	.	/	/
CN(C)c1ccc(CNC(=O)C2(C)Cc3c(-c4cccc(C(N)=O)c4)ccnc3O2)cc1 (stereo not drawn)	/	/	/	.	/	16	8.3	.
FC(F)(F)c1cnc(NNC(=S)Nc2ccccc2Cl)c(Cl)c1	.	.	.	.	?	5.7	.	.
COc1cc(OC)cc(C(=O)NNC(=O)c2nn(C)c(=O)c3ccccc23)c1	.	.	/	.	/	.	/	/
Cc1ccc(C(NC(=O)Nc2ccccn2)C(Cl)(Cl)Cl)cc1F (stereo not drawn)	.	.	.	.	.	.	/	/
Cc1ccccc1OCC(=O)Nc1ccccc1-c1ccccc1	.	.	.	.	.	7.0	.	.
COCCn1c(C)cc(C(=O)CSc2nnc(-c3cccnc3)n2-c2ccccc2F)c1C	.	.	.	.	.	10	.	.
Cc1ccc(NC2=C(N3CCOCC3)C(=O)c3ccccc3C2=O)cc1	.	.	.	.	.	11.9	.	.
CCCCC[C@@H]1C=C(C(=O)O)[C@H](c2ccc(Cl)cc2)N1S(=O)(=O)c1ccc(C)cc1	.	.	/	.	/	8.2	.	.
O=c1c(-c2ccccc2)coc2c(CN3CCCC3)c(O)ccc12	.	.	.	.	.	5.9	.	.
COc1cccc(OCCNc2cc(N3CCOCC3)ccc2[N+](=O)[O-])c1	.	.	.	.	.	.	/	/
O=C(Nc1ncccc1O)c1c(O)c2ccccc2[nH]c1=O	.	.	.	.	.	.	/	/
O=C(COc1cccc(F)c1)Nc1nc(-c2ccccn2)cs1	/	/	/	.	/	.	/	/
Cc1cccc(OCC(=O)N(C)c2c(N)n(Cc3ccccc3)c(=O)[nH]c2=O)c1C	.	.	/	.	/	.	/	/
CC(=O)c1ccc(NC(=O)c2cccs2)cc1	.	.	.	.	.	.	/	/
Cc1ccc(-n2nnnc2SCC(=O)N2Cc3ccccc3CC2C(=O)O)cc1 (stereo not drawn)	.	.	.	.	.	.	/	/
O=C(Nc1ccc(S(=O)(=O)Nc2ccccc2)cc1)C1CC1	/	.	/	.	.	11	.	.
Oc1c(CN2CCCCC2)cc(Br)c2cccnc12	.	.	.	.	.	11	8.0	.
CCCCc1nnc(NC(=O)c2ccc(OCc3c(C)noc3C)cc2)s1	/	.	/	.	/	17	28	.	GFP quench dose=.
O=C(Cn1nc(CNc2ccc(Cl)cc2)[n+]2c1CCCCC2)c1ccccc1	.	.	.	.	.	.	/	/
O=c1c(=O)n(CCO)n(CCO)c(=O)n1CCO	/	/	/	.	/	.	/	/
CCNc1cc2c(cc1O)CCC1C2CCC2(C)C(O)CCC12 (stereo not drawn)	/	.	/	.	/	13	.	.
SMILES	IDE inh	IDE act	TPT1 inhibitor	Rpn11 inh	Calb FLC	Rin1 Abl inh	Rin1-Abl confirm	GFP quench	others
O=C(O)C1CCN(Cc2oc(CO)cc(=O)c2O)C1 (stereo not drawn)	/	.	/	.	/	.	/	/
Cc1cc2cc(CNC(=S)Nc3ccc(OC(F)(F)F)cc3)ccc2[nH]1	.	.	.	.	.	6.1	.	.
O=S(=O)(c1ccc(Cl)cc1)N1CCN(Cc2ccncc2)CC1	.	.	.	.	.	.	/	/
COC(=O)c1ccc(CSc2nnc(CNC(=O)c3ccccc3F)o2)o1	.	.	.	.	.	8.5	10.9	.
C#CCOCCOCCOCCNc1nc(N2CCN(C(=O)CCCCCCCCCCNC(=O)Cn3cc(CCCCCN)nn3)CC2)nc(N2CCN(C(=O)CCCCCCCCCCNC(=O)Cn3cc(C[C@@H](C)O)nn3)CC2)n1	.	22	.	.	/	19	12	.
COC(=O)c1cccc(NC(=O)c2ccc[n+]([O-])c2)c1	.	.	.	.	.	17.1	23.4	.	GFP quench dose=.
CCOc1ccc(S(=O)(=O)N2CCN(C(=O)CCC(=O)N3CCOCC3)CC2)cc1	.	.	.	.	.	11	11	.
Cc1ccc(C)c(S(=O)(=O)N2CCN(C(=O)CCC(=O)NCc3ccc(Cl)cc3Cl)CC2)c1	/	.	/	.	/	.	/	/
Cc1cc(C)cc(N(CC(=O)NC(C)C)C(=O)CCC(=O)Nc2ccccn2)c1	.	.	.	.	.	.	/	/
Cc1ccc(-n2c(SCC(=O)N3Cc4ccccc4CC3C(=O)O)nnc2-c2cccnc2)c(C)c1 (stereo not drawn)	.	.	.	.	.	7.0	18.1	.	GFP quench dose=.
O=c1c2cc(Br)ccc2nc(-c2ccc(Cl)cc2)n1O	.	.	.	.	.	.	/	/
COc1cccc(C(=O)c2ccccc2C(=O)O)c1	/	/	/	.	/	.	/	/
Cc1cccc(NC(=S)NNc2ncc(C(F)(F)F)cc2Cl)c1	.	.	.	.	?	.	/	/
CCC(=O)Nc1ccc(-c2nnc(SCC(=O)Nc3nccs3)n2C)cc1	.	.	.	.	.	7.2	.	.
CCOc1ccc2nc(N(CCN(C)C)C(=O)c3cc4ccccc4cc3OC)sc2c1	.	.	.	.	.	17	17	.	GFP quench dose=.
Nc1ccccc1C(=O)NCC1(c2ccccc2)CCCC1	.	.	.	.	.	.	/	/
Cc1ccccc1NC(=O)COc1coc(CN2CCCc3ccccc32)cc1=O	.	.	.	.	.	.	/	/
CCN(CC)C(=O)c1ncn2c1c(=O)[nH]c1ccccc12	/	/	/	.	/	.	/	/
O=C(O)c1ccc(/C=C2/SC(=S)N(Cc3ccccc3)C2=O)cc1	/	.	/	.	.	.	/	/
CCCCN1C(=O)/C(=C/C=C2\SCCN2C)SC1=S	/	.	/	/	.	.	/	/
CCOc1ncccc1C(=O)OCc1ccc(C(=O)OC)cc1	.	.	.	.	.	.	/	/
CC(=O)Nc1ccc(-c2ccnc3c2CC(C)(C(=O)NCc2ccc(N4CCN(C)CC4)cc2)O3)cc1 (stereo not drawn)	/	/	/	.	/	8.7	6.6	.
